Among the data in PubChem BioAssay (NCATS) are Potency values, retold here.

Values joined by “and” are separate entries in the source; they are usually repeats but may differ in a detail not shown here. Equal values may be shown once. Results filed as inconclusive are left out. Active and inactive are the calls of the source. The call rests on the fitted dose curve; in most records, active means well fitted inhibition curve with a large enough effect; inconclusive means small, poorly fitted or top-dose-only effect; inactive means flat fitted curve, though single readings scatter.

Common to all, as to assay: qHTS profiling for inhibitors of Plasmodium falciparum proliferation (AID 504749); further: nearly all actives have a fitted effect of over 60% in size
Common to all, as to conditions: P. falciparum in erythrocytes, SYBR Green DNA, 72 h; series mostly up to 28.7 µM
In general terms: Quantitative high-throughput screening tests each substance at several concentrations.

In one assay the test system is CP192. A digest of the protocol:
(§1)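 SYBR Green fluorescence (ex 485 nm, em 535 nm) reports parasite DNA after 72 h compound exposure of infected red cells at 0.3% parasitemia, 2.5% hematocrit; signal normalized to 0.29 uM artemisinin and vehicle wells.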

The test system of the next assay is CP194. A digest of the protocol:
as §1

A further assay has as its system CP201. In a few lines: as §1
The next assay has as its system CP211. In a few lines:
as §1

In a further assay the test system is CP215. A digest of the protocol:
as §1

A further assay relates to CP217. A digest of the protocol: as §1
The next assay deals with CP237. In a few lines: as §1
The test system of a further assay is CP238. A digest of the protocol: as §1
The subject of another assay is CP247. A digest of the protocol: as §1
The next assay deals with CP250. A digest of the protocol:
as §1

The test system of a further assay is CP252. In a few lines:
as §1

Another assay relates to CP256. A digest of the protocol:
as §1

A further assay has as its system CP260. In a few lines: as §1
The subject of a further assay is CP262. A digest of the protocol: as §1
In another assay the test system is CP265. A digest of the protocol: as §1
The next assay has as its system CP266. A digest of the protocol: as §1
The subject of another assay is CP268. A digest of the protocol:
as §1

The next assay has as its system CP269. A digest of the protocol:
as §1

The next assay has as its system CP286. A digest of the protocol: as §1
A further assay relates to CP203. A digest of the protocol: as §1
Potency means the concentration at half of the fitted maximal effect.

For `NC(=O)CN1CCCC1=O`, the Potency result in the assay with CP192, in the assay with CP194, with CP201, in the assay with CP211, with CP215 and in the assay with CP217 was “inactive” throughout. The Potency result with CP237, in the assay with CP238, in the assay on CP247, in the assay with CP250, with CP252 and with CP256 was “inactive” throughout. Further, the Potency entry with CP260, in the assay on CP262, with CP265, in the assay on CP266, in the assay on CP268 and with CP269 was “inactive” each time. The Potency result with CP286 is “inactive”.

As to `CCNc1nc(Cl)nc(NCC)n1`, the Potency result in the assay with CP192, in the assay with CP194, in the assay on CP201, with CP211, in the assay on CP215 and in the assay on CP217 was “inactive” in each case. Also, the Potency result in the assay on CP237, in the assay on CP238, in the assay with CP247, in the assay with CP250, in the assay with CP252 and in the assay with CP256 was “inactive” in each case. Also, the Potency result with CP260, in the assay on CP262, with CP265, in the assay on CP266, in the assay on CP268 and in the assay with CP269 was “inactive” in each case. The Potency entry with CP286 was “inactive”.

For `C[C@]12CC[C@H]3[C@@H](CC=C4C[C@@H](O)CC[C@@]43C)[C@@H]1CC[C@@H]2O`, the Potency result with CP192, in the assay with CP194, in the assay with CP201, in the assay on CP211, in the assay with CP215 and with CP217 was “inactive” each time. Further, the Potency entry in the assay on CP237, in the assay with CP238, in the assay on CP247, in the assay on CP250, in the assay on CP252 and with CP256 was “inactive” throughout. The Potency entry with CP260, in the assay with CP262, with CP265, in the assay with CP266, with CP268 and in the assay with CP269 was “inactive” throughout. In addition, in the assay with CP286, the Potency result was “inactive”.

For the compound `CCC(=O)O[C@H]1CC[C@H]2[C@@H]3CCC4=CC(=O)CC[C@]4(C)[C@H]3CC[C@]12C`, the Potency result in the assay with CP192, in the assay with CP194, in the assay on CP201, in the assay with CP211, in the assay on CP215 and in the assay with CP217 was “inactive” throughout. The Potency entry in the assay with CP237, in the assay with CP238, with CP247, with CP250, with CP252 and in the assay on CP256 was “inactive” in each case. Moreover, the Potency result in the assay with CP260, with CP262, with CP265, with CP266, with CP268 and with CP269 was “inactive” throughout. Besides, the Potency entry in the assay on CP286 is “inactive”.

With `COP(=O)(OC)C(O)C(Cl)(Cl)Cl` (stereo not given), the Potency result in the assay with CP192, in the assay on CP194, in the assay with CP201, in the assay on CP211, with CP215 and in the assay with CP217 was “inactive” each time. The Potency entry with CP237, in the assay with CP238, in the assay with CP247, in the assay with CP250, in the assay on CP252 and in the assay with CP256 was “inactive” each time. Moreover, the Potency entry with CP260, in the assay on CP262, in the assay with CP265, in the assay on CP266, in the assay on CP268 and in the assay on CP269 was “inactive” each time. Further, the Potency entry with CP286 was “inactive”.

Consider `C[N+]1(CCC(C(N)=O)(c2ccccc2)c2ccccc2)CCCCC1`, for which the Potency entry in the assay with CP192, with CP194, in the assay on CP201, with CP211, in the assay on CP215 and in the assay on CP217 was “inactive” throughout. Moreover, the Potency result in the assay on CP237, with CP238, in the assay on CP247, in the assay with CP250, in the assay on CP252 and in the assay with CP256 was “inactive” each time. Further, the Potency result with CP260, with CP262, in the assay with CP265, with CP266, in the assay with CP268 and in the assay with CP269 was “inactive” in each case. In addition, in the assay on CP286, the Potency entry is “inactive”.

As to `NC(=O)OCCCc1ccccc1`, the Potency entry in the assay with CP192, in the assay with CP194, in the assay on CP201, in the assay with CP211, in the assay with CP215 and in the assay on CP217 was “inactive” in each case. The Potency entry with CP237, in the assay with CP238, with CP247, with CP250, in the assay on CP252 and in the assay on CP256 was “inactive” throughout. Besides, the Potency entry in the assay on CP260, in the assay with CP262, in the assay with CP265, with CP266, with CP268 and in the assay on CP269 was “inactive” in each case. The Potency entry with CP286 is “inactive”.

On to `Cc1ccc(N=CN(C)C=Nc2ccc(C)cc2C)c(C)c1`, for which the Potency result with CP192, in the assay on CP194, in the assay with CP201, with CP211, in the assay with CP215 and in the assay on CP217 was “inactive” throughout. In addition, the Potency result in the assay on CP237, in the assay on CP238, in the assay with CP247, in the assay on CP250, in the assay on CP252 and in the assay with CP256 was “inactive” each time. Further, the Potency entry in the assay with CP260, with CP262, in the assay with CP265, in the assay with CP266, with CP268 and with CP269 was “inactive” in each case. For the same compound, in the assay with CP286, the Potency entry was “inactive”.

In the case of `CC[n+]1c(-c2ccccc2)c2cc(N)ccc2c2ccc(N)cc21`, the Potency in the assay with CP192 was 190 nM (active) and 426 nM (active); with CP194 it was 269 nM (active) and 1.2 µM (active); with CP201 it was 379 nM (active) and 1.35 µM (active); in the assay with CP211, 213 nM (active) and 601 nM (active); in the assay with CP215, 239 nM (active) and 953 nM (active); in the assay with CP217, 355 nM (active) and 631 nM (active). Also, the Potency in the assay with CP237 was 158 nM (active) and 398 nM (active); in the assay on CP238, 112 nM (active) and 355 nM (active); with CP247, 282 nM (active) and 631 nM (active); in the assay with CP250 it was 178 nM (active) and 355 nM (active); in the assay with CP252, 100 nM (active) and 282 nM (active); with CP256, 31.6 nM (active) and 63.1 nM (active). The Potency in the assay on CP260 was 199 nM (active) and 398 nM (active); with CP262, 95.3 nM (active) and 107 nM (active); in the assay on CP265, 251 nM (active) and 794 nM (active); in the assay on CP266, 301 nM (active) and 601 nM (active); with CP268, 107 nM (active) and 379 nM (active); in the assay on CP269, 120 nM (active) and 478 nM (active). The Potency with CP286 was 70.8 nM (active) and 158 nM (active).

With `CCC1(CC)C(=O)NC(=O)NC1=O`, the Potency result with CP192, in the assay on CP194, in the assay with CP201, in the assay with CP211, in the assay on CP215 and in the assay on CP217 was “inactive” each time. The Potency entry in the assay on CP237, with CP238, with CP247, with CP250, in the assay with CP252 and in the assay on CP256 was “inactive” each time. Besides, the Potency result with CP260, in the assay with CP262, in the assay with CP265, with CP266, in the assay on CP268 and in the assay on CP269 was “inactive” throughout. The Potency result with CP286 is “inactive”.

For `CC(C)[N+](C)(CCC(C(N)=O)(c1ccccc1)c1ccccc1)C(C)C`, the Potency result in the assay with CP192, in the assay on CP194, with CP201, in the assay on CP203, in the assay with CP211 and in the assay on CP215 was “inactive” throughout. For the same compound, the Potency result with CP217, with CP237, with CP238, with CP247, in the assay with CP250 and with CP252 was “inactive” each time. Further, the Potency entry with CP256, with CP260, in the assay on CP262, in the assay with CP265, with CP266 and in the assay with CP268 was “inactive” each time. The Potency result with CP269 and in the assay on CP286 was “inactive” throughout.

`CCCCCCCCCCCC[N+](C)(C)CCOc1ccccc1`: the Potency in the assay with CP192 is 9.53 µM (active); in the assay on CP194 it was 15.1 µM (active); with CP201, 10.7 µM (active); in the assay on CP203, 10.7 µM (active); in the assay with CP211, 8.49 µM (active); with CP215, 12 µM (active). Further, the Potency was 6.31 µM (active) in the assay with CP217; 5.01 µM (active) in the assay on CP237; 7.94 µM (active) with CP238; 7.08 µM (active) with CP247; 7.94 µM (active) in the assay on CP250; 7.94 µM (active) in the assay with CP252. The Potency in the assay on CP256 is 5.62 µM (active); with CP260, 3.98 µM (active); in the assay on CP262, 5.36 µM (active); in the assay with CP265, 6.31 µM (active); with CP266, 15.1 µM (active); in the assay on CP268, 9.53 µM (active). The Potency in the assay on CP269 was 10.7 µM (active); in the assay with CP286, 2.51 µM (active).
